PubChem BioAssay (NCI)
Where “and” joins values, the source holds several entries; their conditions need not be identical. Equal entries are not always repeated. Compounds without any hit were thinned out: in the full panel of roughly 79,000, 15% have a hit. Some compounds were tested as several samples or in several runs, with calls that do not always agree. Calls of active or inactive are those of the source. Cut-off read from the data, not from the text of the source: active = growth inhibition above about 70%; inactive = the rest.

What was measured:
[1] = NCI Yeast Anticancer Drug Screen. Data for the mec2-1 strain (AID 157); conditions: S. cerevisiae mec2-1 strain, stronger effect = higher value
Outline: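 Compounds were applied to mec2-1 yeast cells. Their growth was then compared with that of vehicle-treated cultures to give growth inhibition.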

[2] = NCI Yeast Anticancer Drug Screen. Data for the rad14 strain (AID 159);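 note: 0% = growth of vehicle-treated control cultures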; conditions: S. cerevisiae rad14 strain growth inhibition, stronger effect = higher value
Outline: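 Here, inhibition of yeast growth was measured after compound exposure, using a strain with a genetic defect in DNA damage repair and vehicle-treated cultures as the reference.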

[3] = NCI Yeast Anticancer Drug Screen. Data for the sgs1 mgt1 strain (AID 161);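 note: 0% = growth of cultures given vehicle only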; conditions: S. cerevisiae sgs1 mgt1 strain, stronger effect = higher value
Outline: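 Compounds are added to genetically altered yeast, and growth is compared with cultures given vehicle alone to give percent inhibition.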

[4] = NCI Yeast Anticancer Drug Screen. Data for the CLN2oe strain (AID 163);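 note: 0% = growth of vehicle-only control cultures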; conditions: S. cerevisiae CLN2oe strain, stronger effect = higher value
Outline: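 Cells of an engineered yeast line with disturbed cell-cycle regulation are treated with compound. Inhibition of growth is then calculated relative to the vehicle-treated reference.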

[5] = NCI Yeast Anticancer Drug Screen. Data for the cln2 rad14 strain (AID 165);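 note: 0% = growth equal to vehicle treated cultures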; conditions: S. cerevisiae cln2 rad14 strain, stronger effect = higher value
Outline: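 Strain: cln2 rad14 yeast, altered in cell cycle control and DNA damage repair. Read-out: growth inhibition vs vehicle.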

[6] = NCI Yeast Anticancer Drug Screen. Data for the bub3 strain (AID 167); conditions: S. cerevisiae bub3 mutant strain, stronger effect = higher value
Outline: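 Whole-cell yeast assay. The mutant strain was incubated with compounds, and growth inhibition was determined by comparison with vehicle-treated cells.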

[7] = NCI Yeast Anticancer Drug Screen. Data for the mlh1 strain (AID 171);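 note: 0% = growth of vehicle-treated control cultures of the same strain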; conditions: S. cerevisiae mlh1 strain growth inhibition, stronger effect = higher value
Outline: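 Test agents were incubated with yeast bearing a defined DNA damage repair or cell cycle control alteration; values are growth inhibition normalised to vehicle-treated cultures.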

[8] = NCI Yeast Anticancer Drug Screen. Data for the sgs1 strain (AID 173);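 note: 0% = growth of vehicle-only control cultures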; conditions: S. cerevisiae sgs1 mutant, stronger effect = higher value
Outline: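 Strain with an altered DNA repair or cell cycle pathway exposed to compound. Growth then measured. Value = inhibition versus vehicle control.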

[9] = NCI Yeast Anticancer Drug Screen. Data for the mlh1 rad18 strain (AID 175); conditions: S. cerevisiae mlh1 rad18 strain growth inhibition, stronger effect = higher value
Outline: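 A repair-deficient yeast strain is exposed to test compound, and growth is scored relative to vehicle-treated controls.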

[10] = NCI Yeast Anticancer Drug Screen. Data for the rad18 strain (AID 177); conditions: S. cerevisiae rad18 mutant growth inhibition, stronger effect = higher value
Outline: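 DNA-repair-defective yeast; compound treatment; growth inhibition scored against vehicle.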

[11] = NCI Yeast Anticancer Drug Screen. Data for the wt1 strain (AID 149);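 note: 0% = growth of vehicle-treated wt1 cultures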; conditions: S. cerevisiae wt1 strain (SPY 50644) growth inhibition, stronger effect = higher value
Outline: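 Measured: growth of wt1 yeast under compound versus vehicle treatment, reported as inhibition.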

[12] = NCI Yeast Anticancer Drug Screen. Data for the rad50EPP+ strain (AID 151);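 note: 0% = growth of vehicle-treated control cultures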; conditions: S. cerevisiae rad50 mutant strain, stronger effect = higher value
Outline: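 Measured: growth inhibition of rad50EPP+ yeast. Reference: vehicle-treated controls. Screen uses strains with defined genetic alterations in DNA damage repair or cell cycle control.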

[13] = NCI Yeast Anticancer Drug Screen. Data for the mgt1 strain (AID 153); conditions: S. cerevisiae mgt1 mutant growth inhibition, stronger effect = higher value
Outline: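 Compounds were applied to mgt1 mutant yeast, and growth was then compared against vehicle-treated control cultures to give percent inhibition.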

[14] = NCI Yeast Anticancer Drug Screen. Data for the rad50 strain (AID 155);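 note: 0% = growth of vehicle-only cultures of the same strain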; conditions: S. cerevisiae rad50 strain growth inhibition, stronger effect = higher value
Outline: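 Growth of the mutant yeast was measured after compound exposure and referenced to vehicle-treated cultures.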

[15] = NCI Yeast Anticancer Drug Screen. Data for the wt2 strain (AID 169);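 note: 0% = growth of vehicle-treated yeast cultures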; conditions: S. cerevisiae wt2 strain growth inhibition, stronger effect = higher value
Outline: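 Growth of compound-treated yeast is measured and expressed as inhibition relative to vehicle-only controls.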

[16] = NCI Yeast Anticancer Drug Screen. Data for the rad52 strain (AID 147);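 note: 0% = growth of vehicle-treated control cultures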; conditions: S. cerevisiae rad52 mutant growth inhibition, stronger effect = higher value
Outline: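 Growth of repair-deficient yeast cells was compared between compound-treated and vehicle-treated cultures to give percent inhibition.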

[17] = at 5.0 µM (retest, dose inferred, filed as 0.5)
[18] = at 50.0 µM (retest, dose inferred, filed as 5.0)

Measured: growth inhibition

C=C1CCC(O)C/C1=C/C=C1\CCCC2(C)C1CCC2C(C)CCCC(C)C (centres undefined)
inactive: [1]; at 100.0 µM -15% | [2]; at 1.2 µM -14% | [2]; at 3.7 µM -27% | [2]; at 11.0 µM -23% | [2]; at 33.0 µM -23% | [2]; at 100.0 µM 38% | [3]; [17] 6% | [3]; [18] 57% | [3]; at 50.0 µM 54.9% | [4]; at 1.2 µM -11% | [4]; at 3.7 µM 8% | [4]; at 11.0 µM 2% | [4]; at 33.0 µM 6% | [4]; at 100.0 µM 39% | [5]; [17] 9% | [5]; [18] 19% | [5]; at 50.0 µM 4.95% | [6]; at 1.2 µM -25% | [6]; at 3.7 µM -23% | [6]; [17] 9% | [6]; at 11.0 µM -27% | [6]; at 33.0 µM -13% | [6]; [18] 69% | [6]; at 50.0 µM 24.1% | [6]; at 100.0 µM 7% | [7]; at 1.2 µM -24% | [7]; at 3.7 µM -26% | [7]; at 11.0 µM -26% | [7]; at 33.0 µM -5% | [7]; at 100.0 µM 18% | [8]; at 1.2 µM -23% | [8]; at 3.7 µM -6% | [8]; at 11.0 µM -25% | [8]; at 33.0 µM -13% | [8]; at 100.0 µM 35% | [9]; [17] 11% | [10]; at 1.2 µM -10% | [10]; at 3.7 µM -6% | [10]; at 11.0 µM -8% | [10]; at 33.0 µM 13% | [10]; at 100.0 µM 34%
active: [9]; [18] 93% | [9]; at 50.0 µM 82.9%

S=c1[nH]c2cc3ccccc3cc2[nH]1
active: [14]; [18] 86% | [14]; at 50.0 µM 71.2% | [6]; [18] 83% | [9]; [18] 78%
inactive: [11]; at 1.2 µM -24% | [11]; at 3.7 µM -6% | [11]; at 11.0 µM 6% | [11]; at 33.0 µM 3% | [11]; at 100.0 µM 2% | [12]; at 1.2 µM -12% | [12]; at 3.7 µM 3% | [12]; at 11.0 µM -4% | [12]; at 33.0 µM 14% | [12]; at 100.0 µM 38% | [13]; at 1.2 µM -36% | [13]; at 3.7 µM -7% | [13]; at 11.0 µM -15% | [13]; at 33.0 µM 6% | [13]; at 100.0 µM 16% | [14]; at 1.2 µM -25% | [14]; at 3.7 µM -25% | [14]; [17] 5% | [14]; at 11.0 µM -11% | [14]; at 33.0 µM 3% | [14]; at 100.0 µM 17% | [1]; at 1.2 µM -25% | [1]; at 3.7 µM -13% | [1]; [17] -3% | [1]; at 11.0 µM -8% | [1]; at 33.0 µM 1% | [1]; [18] 17% | [1]; at 50.0 µM 45.6% | [1]; at 100.0 µM 24% | [2]; at 1.2 µM -14% | [2]; at 3.7 µM -11% | [2]; at 11.0 µM -7% | [2]; at 33.0 µM -10% | [2]; at 100.0 µM 1% | [3]; [17] -5% | [3]; [18] 15% | [3]; at 50.0 µM 68.8% | [4]; at 1.2 µM -13% | [4]; at 3.7 µM -18% | [4]; at 11.0 µM -3% | [4]; at 33.0 µM -7% | [4]; at 100.0 µM 18% | [5]; [17] 34% | [5]; [18] 57% | [5]; at 50.0 µM 43.6% | [6]; at 1.2 µM -7% | [6]; at 3.7 µM 15% | [6]; [17] -4% | [6]; at 11.0 µM -9% | [6]; at 33.0 µM 7% | [6]; at 50.0 µM 68.9% | [6]; at 100.0 µM 40% | [15]; at 1.2 µM -55% | [15]; at 3.7 µM -50% | [15]; at 11.0 µM -46% | [15]; at 33.0 µM -19% | [15]; at 100.0 µM -3% | [7]; at 1.2 µM -13% | [7]; at 3.7 µM -7% | [7]; at 11.0 µM -4% | [7]; at 33.0 µM 14% | [7]; at 100.0 µM 34% | [8]; at 1.2 µM -27% | [8]; at 3.7 µM -8% | [8]; at 11.0 µM -4% | [8]; at 33.0 µM 20% | [8]; at 100.0 µM 25% | [9]; [17] 9% | [9]; at 50.0 µM 67.6% | [10]; at 1.2 µM -9% | [10]; at 3.7 µM 2% | [10]; at 11.0 µM 11% | [10]; at 33.0 µM 18% | [10]; at 100.0 µM 17%

COc1ccc(/C=C/C(=O)c2ccccc2)cc1OC
17.4% (inactive) and 76.2% (active): [9]; at 50.0 µM
active: [16]; at 100.0 µM 95% | [12]; at 100.0 µM 75% | [14]; at 100.0 µM 96% | [1]; at 100.0 µM 95% | [2]; at 100.0 µM 92% | [4]; at 100.0 µM 97% | [6]; [18] 88% | [6]; at 100.0 µM 95% | [15]; at 100.0 µM 95% | [8]; at 100.0 µM 96% | [9]; [18] 79% | [10]; at 33.0 µM 72% | [10]; at 100.0 µM 95%
67.5% (inactive) and 83.8% (active): [6]; at 50.0 µM
51.9% (inactive) and 80.3% (active): [3]; at 50.0 µM
6.55% (inactive) and 84.3% (active): [14]; at 50.0 µM
54% (inactive) and 84% (active): [1]; at 50.0 µM
inactive: [16]; at 1.2 µM -42% | [16]; at 3.7 µM -42% | [16]; at 11.0 µM -30% | [16]; at 33.0 µM 19% | [12]; at 1.2 µM 16% | [12]; at 3.7 µM 11% | [12]; at 11.0 µM 28% | [12]; at 33.0 µM 27% | [14]; at 1.2 µM 12% | [14]; at 3.7 µM 1% | [14]; [17] 22% | [14]; at 11.0 µM -5% | [14]; at 33.0 µM 44% | [14]; [18] 48% | [1]; at 1.2 µM -6% | [1]; at 3.7 µM -12% | [1]; [17] -16% | [1]; at 11.0 µM -2% | [1]; at 33.0 µM 47% | [1]; [18] 59% | [2]; at 1.2 µM 3% | [2]; at 3.7 µM 5% | [2]; at 11.0 µM 14% | [2]; at 33.0 µM 46% | [3]; [17] 15% | [3]; [18] 54% | [4]; at 1.2 µM 12% | [4]; at 3.7 µM 3% | [4]; at 11.0 µM 19% | [4]; at 33.0 µM 37% | [5]; [17] 30% | [5]; [18] 34% | [5]; at 50.0 µM -16.2% and 58.3% | [6]; at 1.2 µM 4% | [6]; at 3.7 µM 14% | [6]; [17] 16% | [6]; at 11.0 µM -36% | [6]; at 33.0 µM 62% | [15]; at 1.2 µM -30% | [15]; at 3.7 µM -33% | [15]; at 11.0 µM -34% | [15]; at 33.0 µM 38% | [8]; at 1.2 µM -11% | [8]; at 3.7 µM -2% | [8]; at 11.0 µM 5% | [8]; at 33.0 µM 51% | [9]; [17] 3% | [10]; at 1.2 µM -12% | [10]; at 3.7 µM -20% | [10]; at 11.0 µM -8%
